{
  "source": "PubChem BioAssay AID1159580",
  "about": "(chemical genetic matrix, 2015)",
  "assay": "chemical genetic growth profiling, strain panel (AID 1159580);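 note: tested at 20 µM; growth read once vehicle control cultures reached saturation at 30 °C; 1 = growth at the plate median or of vehicle wells; lower values mean less growth of the strain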",
  "conditions": "growth OD",
  "note": "“And” between values parts separate entries of the source, which are not always exact repeats. Identical values can stand only once. Out of some 5,500 compounds screened, about 2,000 (36%) were called active. Inconclusive results (about 18%) are left out. Some of the results follow. A number with no mark means an inactive call. Cut-off read from the data, not from the text of the source: active = normalized growth mostly below about 0.91 (no sharp cut-off); inconclusive = no clear call, values can overlap the other calls; inactive = mostly above about 0.92.",
  "data": [
    {"smiles": "CN(C)CCCN1c2ccccc2Sc2ccc(C(F)(F)F)cc21", "values": [
      {"measurement": "normalized growth", "setting": "S. cerevisiae deletion strains, locus YNL153C, strain GIM3, active compounds read low", "result": 1.01},
      {"measurement": "normalized growth", "setting": "S. cerevisiae deletion strains, locus YNL175C, strain NOP13, active compounds read low", "result": 1.01},
      {"measurement": "normalized growth", "setting": "S. cerevisiae deletion strains, locus YNL183C, strain NPR1, active compounds read low", "result": 0.962},
      {"measurement": "normalized growth", "setting": "S. cerevisiae deletion strains, locus YNL197C, strain WHI3, active compounds read low", "result": 1.03},
      {"measurement": "normalized growth", "setting": "S. cerevisiae deletion strains, locus YNL209W, strain ssb2, active compounds read low", "result": 0.986},
      {"measurement": "normalized growth", "setting": "S. cerevisiae deletion strains, locus YNL224C, strain SQS1, active compounds read low", "result": 1.03},
      {"measurement": "normalized growth", "setting": "S. cerevisiae deletion strains, locus YNL233W, strain BNI4, active compounds read low", "result": 1.02},
      {"measurement": "normalized growth", "setting": "S. cerevisiae deletion strains, locus YNL248C, strain rpa49, active compounds read low", "result": 0.953},
      {"measurement": "normalized growth", "setting": "S. cerevisiae deletion strains, locus YNL250W, strain rad50, active compounds read low", "result": 0.963},
      {"measurement": "normalized growth", "setting": "S. cerevisiae deletion strains, locus YNL271C, strain bni1, active compounds read low", "result": 0.982},
      {"measurement": "normalized growth", "setting": "S. cerevisiae deletion strains, locus YNL298W, strain CLA4, active compounds read low", "result": 0.954},
      {"measurement": "normalized growth", "setting": "S. cerevisiae deletion strains, locus YNL307C, strain MCK1, active compounds read low", "result": 0.987},
      {"measurement": "normalized growth", "setting": "S. cerevisiae deletion strains, locus YNL322C, strain KRE1 (second series), active compounds read low", "result": 1.03},
      {"measurement": "normalized growth", "setting": "S. cerevisiae deletion strains, locus YNL322C, strain KRE1, active compounds read low", "result": "0.993 and 0.907"},
      {"measurement": "normalized growth", "setting": "S. cerevisiae deletion strains, locus YNR049C, strain mso1, active compounds read low", "result": 1.02},
      {"measurement": "normalized growth", "setting": "S. cerevisiae deletion strains, locus YNR052C, strain pop2, active compounds read low", "result": 0.962},
      {"measurement": "normalized growth", "setting": "S. cerevisiae deletion strains, locus YOL006C, strain TOP1, active compounds read low", "result": 0.611},
      {"measurement": "normalized growth", "setting": "S. cerevisiae deletion strains, locus YOL012C, strain htz1", "result": 1.01},
      {"measurement": "normalized growth", "setting": "S. cerevisiae deletion strains, locus YOL147C, strain pex11, active compounds read low", "result": 0.991},
      {"measurement": "normalized growth", "setting": "S. cerevisiae deletion strains, locus YOR001W, strain rrp6, active compounds read low", "result": 0.938},
      {"measurement": "normalized growth", "setting": "S. cerevisiae deletion strains, locus YOR061W, strain CKA2, active compounds read low", "result": 0.967},
      {"measurement": "normalized growth", "setting": "S. cerevisiae deletion strains, locus YOR069W, strain VPS5, active compounds read low", "result": 0.987},
      {"measurement": "normalized growth", "setting": "S. cerevisiae deletion strains, locus YOR070C, strain gyp1, active compounds read low", "result": 1.01},
      {"measurement": "normalized growth", "setting": "S. cerevisiae deletion strains, locus YOR080W, strain dia2, active compounds read low", "result": 1.03},
      {"measurement": "normalized growth", "setting": "S. cerevisiae deletion strains, locus YOR083W, strain WHI5 (second series), active compounds read low", "result": 0.946},
      {"measurement": "normalized growth", "setting": "S. cerevisiae deletion strains, locus YOR083W, strain WHI5, active compounds read low", "result": 0.954},
      {"measurement": "normalized growth", "setting": "S. cerevisiae deletion strains, locus YOR106W, strain vam3, active compounds read low", "result": "0.561 (active)"},
      {"measurement": "normalized growth", "setting": "S. cerevisiae deletion strains, locus YOR136W, strain idh2, active compounds read low", "result": 0.972},
      {"measurement": "normalized growth", "setting": "S. cerevisiae deletion strains, locus YOR144C, strain elg1, active compounds read low", "result": 0.974},
      {"measurement": "normalized growth", "setting": "S. cerevisiae deletion strains, locus YOR184W, strain ser1, active compounds read low", "result": 0.96},
      {"measurement": "normalized growth", "setting": "S. cerevisiae deletion strains, locus YOR231W, strain MKK1, active compounds read low", "result": 0.978},
      {"measurement": "normalized growth", "setting": "S. cerevisiae deletion strains, locus YOR265W, strain rbl2, active compounds read low", "result": 1.01},
      {"measurement": "normalized growth", "setting": "S. cerevisiae deletion strains, locus YOR270C, strain vph1, active compounds read low", "result": "0.737 (active)"},
      {"measurement": "normalized growth", "setting": "S. cerevisiae deletion strains, locus YOR290C, strain snf2, active compounds read low", "result": 0.989},
      {"measurement": "normalized growth", "setting": "S. cerevisiae deletion strains, locus YOR316C, strain cot1, active compounds read low", "result": 0.965},
      {"measurement": "normalized growth", "setting": "S. cerevisiae deletion strains, locus YPL051W, strain arl3, active compounds read low", "result": 0.966},
      {"measurement": "normalized growth", "setting": "S. cerevisiae deletion strains, locus YPL055C, strain LGE1, active compounds read low", "result": "0.968 and 0.953"},
      {"measurement": "normalized growth", "setting": "S. cerevisiae deletion strains, locus YPL078C, strain atp4, active compounds read low", "result": 0.992},
      {"measurement": "normalized growth", "setting": "S. cerevisiae deletion strains, locus YPL106C, strain sse1, active compounds read low", "result": 0.911},
      {"measurement": "normalized growth", "setting": "S. cerevisiae deletion strains, locus YPL240C, strain hsp82, active compounds read low", "result": 1.03},
      {"measurement": "normalized growth", "setting": "S. cerevisiae deletion strains, locus YPL241C, strain CIN2, active compounds read low", "result": "0.996 and 0.976"},
      {"measurement": "normalized growth", "setting": "S. cerevisiae deletion strains, locus YPL256C, strain CLN2, active compounds read low", "result": 0.988},
      {"measurement": "normalized growth", "setting": "S. cerevisiae deletion strains, locus YPR119W, strain clb2, active compounds read low", "result": 0.982},
      {"measurement": "normalized growth", "setting": "S. cerevisiae deletion strains, locus YPR141C, strain kar3, active compounds read low", "result": 0.926},
      {"measurement": "normalized growth", "setting": "S. cerevisiae deletion strains, locus YPR163C, strain tif3, active compounds read low", "result": 0.979},
      {"measurement": "normalized growth", "setting": "S. cerevisiae deletion strains, locus YPR167C, strain met16, active compounds read low", "result": 0.981},
      {"measurement": "normalized growth", "setting": "S. cerevisiae deletion strains, strain wtn01, active compounds read low", "result": 0.981},
      {"measurement": "normalized growth", "setting": "S. cerevisiae strains, strain wild type, active compounds read low", "result": 0.979}
    ]}
  ]
}
